# Assay results as given in the supplement of paper PMC3616981.
# ± gives the standard deviation of the averaged measurements.
# Compound: CC(C)c1cccc(C(C)C)c1N1C(=O)c2ccc(O)cc2C1=O
# Test: BioMAP readout fold decrease vs vehicle (vehicle/treated); higher = stronger decrease of the readout vs vehicle (values <1 mean increase)
# Experimental: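 BioSeek BioMAP human primary cell (co-)culture systems (3C, 4H, LPS, SAg, BE3C, CASM3C, hDFCGF, KF3CT) treated with 5HPP-33 at 1.48, 4.44, 13.3 and 40 µM. Read-outs are protein levels by ELISA, proliferation and SRB total protein. Duplicate rows per assay are averaged as replicates. Tested in ToxCast Phase II for this study; exposure time not stated.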
# 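Further: Co-cultures of keratinocytes, bronchial epithelial and smooth muscle cells, fibroblasts, HUVECs and PBMCs under stimuli like LPS, TNF-α, IFN-γ, IL-1β, TGF-β or EGF, SRB reflecting cytotoxicity.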
Target,BioMAP readout fold decrease (1.48 µM),BioMAP readout fold decrease (4.44 µM),BioMAP readout fold decrease (13.3 µM),BioMAP readout fold decrease (40 µM)
KF3CT_uPA,1.016 ± 0.0099,1.015 ± 0.01,0.969 ± 0.012,2.15 ± 0.47
4H_MCP1,1.01 ± 0.026,0.699 ± 0.023,0.623 ± 0.0095,1.43 ± 0.071
3C_Proliferation,1.29 ± 0.074,3.56 ± 0.043,6.1 ± 0.28,7.03 ± 0.41
CASM3C_IL8,1.02 ± 0.02,1.074 ± 0.0085,0.938 ± 0.016,0.872 ± 0.025
CASM3C_HLADR,0.895 ± 0.021,0.797 ± 0.061,1.41 ± 0.07,2.61 ± 0.45
SAg_IL8,1.12 ± 0.039,1.19 ± 0.029,0.963 ± 0.026,1.36 ± 0.052
3C_TissueFactor,0.903 ± 0.018,0.906 ± 0.021,0.943 ± 0.014,1.43 ± 0.2
3C_ICAM1,1.05 ± 0.025,1.05 ± 0.019,1.02 ± 0.013,1.08 ± 0.087
BE3C_TGFb1,1.05 ± 0.079,1.09 ± 0.061,1.117 ± 0.0036,1.32 ± 0.1
hDFCGF_TIMP1,0.847 ± 0.061,0.78536 ± 0.00052,0.608 ± 0.042,0.715 ± 0.069
